# Measured values as given in the supplement of paper PMC6555819.
# Tested on: VDR:RXRa (NR concentration 270 nM, RXRa partner concentration 90 nM)
# Assay: PBM binding z-score (relative to random genomic background probes); higher = stronger binding; sequences stand for … in GC…GCGATTGACAGCGTAGAATGAAGG
# Experimental: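 Protein-binding microarray (Agilent 4x180K custom design, double-stranded 60-nt probes: 5' GC cap, 34-nt variable region, 24-nt constant primer region; full probe sequence given). Purified or IVT nuclear receptor:RXRα heterodimers (3:1 NR:RXRα, mostly 270:90 nM) or homodimers were incubated for 1 h in PBS with 2% milk and no ligand, then detected with Alexa488 antibodies. Fluorescence from o1-orientation probes (~5 replicates averaged) was converted to z-scores against 500 random hg19 background probes. Variable regions are seed direct-repeat (DR0–DR5) sites, all their single-nucleotide variants and half-site ablations.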
row,Sequence,PBM binding z-score
1,CCAGACAGGTGAGAAGGTAACTCTGCCTCGATTA,-0.12
2,AATACAGGGACACTAGGCCAGAGTAGGTACGAAT,-0.219
3,TCGAGTAGGTTAGTCGGGGAATTCAGCCAACATA,-0.318
4,CAACCTAGGTCAAGAGGTCAAAGTCCGCTTCCCG,6.21
5,ACTCGGAGGACAATGGTCAGAGCTACGCCAGTGA,-0.697
6,AGTCAAAGTTCAGGACGAGGTGACGTAAAGCACG,3.27
7,TAGCCGAGGTCATTGGGCCAGTATAGTACGCATC,5.59
8,AGTCAAAGTTCAGGACGAGGTAACATAAAGCACG,3.13
9,AGAACGCGGGCAATGAGTTGATAGCACGGGTGGC,1.56
10,TCAGATAGGTGAAGGTAACTCAGGTACGCAGTCG,0.796
11,CCTACTTGGCCAAAGGTCATTGATTCCAATGCTC,4.62
12,GCTGCTAGGTCAACTGATGGTCAGCTATAGCTCG,1.82
13,CCTTACGCGTCACGAGGTTATAGCACGACGAGCG,0.899
14,ATCTCTAGGTAAAGATAGTTCAGTGACTGCAAAT,1.05
15,CGTCCAAGGTAAAAGGTCAGTGAAGAGATGACGG,2.93
16,GCTTGTAGATCAAGGTTAAGACAGACTAAGCTAA,0.166
17,CGTCCAATGTCATAGGAGGTCAGTGAAGACAGAT,3.45
18,TCTAGTAGGTTAGGGGCATTCAGAATGGCGTCGA,1.04
19,CCGAGTAGGTTAAGGGGCATTCAGGCAACGGTGA,0.877
20,TCTAGTTGGTCAAAGGACACACACTCGAAATGCG,1.05

row,Sequence,PBM binding z-score
1,ATATGCAGGTTACATCCGGGTCATTCAGGCTATG,4.47
2,AGTCAAAGTTCACTAGGTAACGGAAGATTCAGCT,3.97
3,TCAGGCAGGTGAAGGTAACTCAGGTACGCAGTCG,0.269
4,GCTAGTTGGTCAGTCAAAGGTCACACACCGGTCG,4.3
5,ATCTCTAGGTAACCAAGTACAGTGAATGCCGAAC,1.19
6,TTACCAAGGTGAAGGGCGTTGATCCCTCTGTAGA,0.253
7,AGTCAAAGTTCAGCTAGGTAACGTAAGATATGCT,3.03
8,TGGCAAAGTTCAAAGGTAACGTAAGTATCCACAC,5.01
9,ATCTCTAGGTAACCAGTTCAGTGAAAGAGAGGAC,1.16
10,TCATATAGGTAAAACAGGTGAAAGTCGGCATCTA,1.17
11,CCGACTGGGGCAGAAAGGTTACCGTACCATCCGG,0.919
12,ACTTACGAGTCAACGAGGTTATAGCACGCGTATA,4.89
13,GCTTGTAGATCAAGGTTAAGAATGACTAAGCTAA,0.0818
14,ATCGAAAGGTCGTGAGGTCAGTATACAGAAAGGC,5.51
15,TCTGCTAGCTCAACGATGGTCAGCTAATCTGCTA,-0.662
16,CCTCAAAGTTCAACTAAGGTAACGTAAAGCACGC,4.88
17,ATATGTAGGTTACATCCGGGTCCTTCAGGCTATG,0.695
18,ACCTACGGGTCAACGAGGTTATAGCACGCGTATA,7.64
19,ATCTCCAGGTAAAGATAGTTCAGTGAATGCAAAT,0.845
20,CCTGCAAGGTCATGGTCAGCTAATCTACAGTATG,4.76
